Measured values as given in PubChem BioAssay (NCI).
About 83,000 compounds went through this panel and 20% of them were active in at least one assay; those are over-represented in the sample as a whole.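 Treatment: one concentration, 48 hours, 96-well format. Scoring: percent growth, with anything below 10 considered active.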 A number with no mark means an inactive call. Activity calls are given as the source filed them.

Key:
Test in all cases: NCI-60 one-dose screen, 48 h (100 = growth as untreated, 0 = no growth, -100 = all killed)
Conditions in all cases: 10 µM
[1] = tested on: SR leukemia
[2] = tested on: RPMI-8226 leukemia
[3] = tested on: OVCAR-8 ovarian
[4] = tested on: OVCAR-5 ovarian
[5] = tested on: OVCAR-4 ovarian
[6] = tested on: SK-OV-3 ovarian
[7] = tested on: IGROV1 ovarian
[8] = tested on: OVCAR-3 ovarian
[9] = tested on: NCI/ADR-RES ovarian
[10] = tested on: HS 578T breast

Structure (SMILES)	growth [1]	growth [2]	growth [3]	growth [4]	growth [5]	growth [6]	growth [7]	growth [8]	growth [9]	growth [10]
O=C(CSc1nnc(-c2c[nH]c3ccccc23)n1-c1ccccc1)c1ccc(Br)cc1	90.8%	54.4%	43.5%	58.3%	46.2%	48.6%	64.1%	42.5%	26.3%	
O=c1cc(-c2ccccc2)oc2cc(OCCCNCc3ccccc3)cc(O)c12	-24.8% (active)	-26.8% (active)	-90.5% (active)	75.5%	-16.2% (active)	30.1%	9.54% (active)	16.2%	-77.9% (active)	-4.99% (active)
CN(C(=O)c1ccc(C(C)(C)C)cc1)c1sc2c(c1C#N)CCC(=O)C2	13.7%	9.38% (active)	5.3% (active)	8.47% (active)	1.97% (active)		-34.4% (active)	-69.7% (active)	-35.1% (active)	11.8%
O=C(NCCCCCCCCCC[P+](c1ccccc1)(c1ccccc1)c1ccccc1)c1ccc(-n2nc(-c3ccccc3O)nc2-c2ccccc2O)cc1	1.87% (active)	1.07% (active)	-22.2% (active)	-94% (active)	-51.8% (active)	-71.5% (active)	-75.7% (active)		37.4%	-22.1% (active)
CN(C)c1nc(NCCNS(=O)(=O)c2ccc(C(=O)/C=C/c3ccccc3)cc2)nc(Nc2ccc(F)cc2)n1	-4.76% (active)	18.2%	41.9%	38.2%	25.2%	97.8%	8.78% (active)		15.7%	72.9%
Oc1ccc(/C=C2\CCCc3cc4ccc(O)cc4[o+]c32)c(O)c1	15.3%	50.6%	-56.9% (active)	122%	42.9%		21.4%	-45.1% (active)	-24.7% (active)	52.3%
CC(=O)c1ccc(Nc2nc(SCCC(C)C)nc(-c3ccc(F)cc3)c2C#N)cc1	64.9%	81.7%	8.35% (active)	53.4%	-6.74% (active)		16%	19%	23.9%	32%
O=S(=O)(Nc1ncccn1)c1ccc(-n2c(-c3ccc(Br)cc3)nc(-c3ccccc3)c2-c2ccccc2)cc1	45.2%	33.8%	50.5%	70.5%	57.7%		51.6%	48.2%	33.6%	20.4%
CC(=O)c1ccc(Nc2nc(SC(C)C)nc(-c3ccccc3)c2C#N)cc1	70%	90.3%	5.17% (active)	55.8%	-19.1% (active)		8.92% (active)	25.3%	1.21% (active)	28.2%
O=C(NO)c1ccc(Cn2ccc3c(NCc4ccccc4)ncnc32)cc1	12.7%	17.2%	-37.8% (active)	-8.63% (active)	36%	-30.5% (active)	-40.1% (active)		-32.1% (active)	-0.0703% (active)
O=c1c2ccccc2nc(COc2ccccc2)n1/N=C/c1ccc(N2CCCC2)cc1	73.9%	64.1%	99%	96.6%	81.8%	113%	97.2%		94.3%	94.8%
O=C1CCC(N2Cc3cc(CC(=O)Nc4ccc(N5CCCCC5)cc4)ccc3C2=O)C(=O)N1 (stereo unspecified)	77.2%	66.4%	20.9%	70.5%	31.1%	61%	31.8%		25.2%	27.4%
COc1ccc2cc([C@H](C)C(=O)NCc3ccccc3)ccc2c1	29.8%	25.1%	32.7%	53.8%	53.5%		46.9%	19.9%	-10% (active)	16.8%
COc1ccc(-c2cc(-c3cc(C(=O)c4ccc(Br)cc4)n4ccc(C)cc34)nc(N)c2C#N)cc1	79.1%	86.8%	66.3%	91.8%	86.1%		90%	108%	82.6%	90.8%
O=C(NC(=S)N1CCN(c2ncnc3c2cnn3-c2ccccc2)CC1)c1ccc(Cl)cc1	13.9%	69.1%	38.3%	83.8%	16.5%	41.8%	70.9%		28.1%	32.7%
Cc1ccc(F)cc1N/C=c1\s/c(=C(\C#N)C(=O)Nc2ccccc2)n(-c2ccccc2)c1=O	75.4%	84.9%	53.9%	72.5%	-26.9% (active)		61.5%	99%	42.6%	37%
CN1CCN(Cc2ccc(C(=O)Nc3cccc(Nc4ccc5c(O)cccc5n4)c3)cc2C(F)(F)F)CC1	4.88% (active)	-10.6% (active)	-19.5% (active)		-13.1% (active)	-46.6% (active)	-54.6% (active)	-23% (active)	-0.427% (active)	-37.5% (active)
N#Cc1c(NC(=O)c2ccc(C(O)(C(F)(F)F)C(F)(F)F)cc2)sc2c1CCC(=O)C2	-6.36% (active)	6.42% (active)	-7.08% (active)	-60.8% (active)	-29.6% (active)	-38.9% (active)	-27.6% (active)		-60.4% (active)	-22% (active)
Cc1ccc2nc(COc3ccc(C(=O)NNC(=S)NC(=O)c4ccccc4)cc3)[nH]c2c1	25.8%	64.9%	42.1%	80.2%	57.3%		53.4%	58.2%	-3.62% (active)	60.5%
CCOc1ccc2ncc(C#Cc3cncc(C(=O)Nc4ccc(CN5CCN(C)CC5)c(C(F)(F)F)c4)c3)n2n1	1.01% (active)	-13.3% (active)	-60.9% (active)	-87% (active)	-60.6% (active)	45.7%	-58.2% (active)	-79.1% (active)	-70.1% (active)	
O=c1[nH]c2ccccc2cc1CSc1ccc(Nc2nccc(-c3ccc(Cl)cc3)n2)cc1	59.2%	21.2%	-52.9% (active)	-19.5% (active)	-76.8% (active)	-15.1% (active)	11%	-73.9% (active)	-39% (active)	
CC(C)(C)c1ccc(NCc2cn(-c3ccc(C(=O)O)cc3)nc2-c2ccc(C#N)cc2)cc1	5.39% (active)	14.6%	28.5%	32.6%	36.7%		36.5%	19.7%	11.7%	37.4%
CCCCOc1ccc(Nc2nc3ccccc3nc2Nc2ccc(OCCCC)cc2)cc1	80.1%	57.8%	92.3%	128%	93.6%		108%	68.9%	94.3%	103%
N#Cc1c(NC(=O)c2ccc(C(F)(F)F)c(Cl)c2)sc2c1CCC(=O)C2	-11.8% (active)	0.426% (active)	-34% (active)	-8.2% (active)	-21.1% (active)	-30.1% (active)	-35.3% (active)		-48.9% (active)	-26% (active)
Cc1ccc2nc(COc3ccc(C(=O)NNC(=S)NCCc4ccccc4)cc3)[nH]c2c1	88.2%	87.7%	13.1%	88.9%	-4.14% (active)	83.4%	52.9%		75.4%	41.1%
CN1C(=O)N(C)C2SC(N/N=C/c3cccs3)=NC21 (stereo unspecified)	13.4%	51.9%	34.4%	42.5%	57.9%		36.7%	-54% (active)	-15.2% (active)	25.3%
COc1cc2oc(-c3cccc(C(=O)Nc4ccc(Cl)cc4)c3)cc(=O)c2c(OCCNC(=O)CNC(=O)OC(C)(C)C)c1OC	37.5%	29.4%	48%	67.8%	65.8%		50.9%	98.3%	50.6%	62.8%
COc1cc(/C=C/C(=O)c2cc(OC)c(OC)c(OC)c2)ccc1Oc1nc(Nc2ccc(F)cc2)nc(N(C)C)n1	-5.9% (active)	-19.8% (active)	-59.6% (active)	-44.7% (active)	18.4%		-64.3% (active)	12.1%	-29.6% (active)	16.1%
COc1cc(/C=C/C(=O)c2ccc(S(=O)(=O)NCCNc3nc(Nc4ccc(F)cc4)nc(N(C)C)n3)cc2)cc(OC)c1OC	3.14% (active)	7.35% (active)	-65% (active)	-23.4% (active)	22.8%	109%	-48.9% (active)		46.6%	
